The sample as a whole holds a higher share of hits than the screen did.
RVFV N-RNA inh: blocks Rift Valley Fever Virus nucleoprotein binding to RNA | 20,000 compounds, 0.1% hits | RVFV N-RNA binding, fluorescence polarization; stronger effect = lower value | P21700 | % bound, % (no concentration beside the values); in the data active = % bound below about 75%
Target sequence (P21700 whole entry, looked up): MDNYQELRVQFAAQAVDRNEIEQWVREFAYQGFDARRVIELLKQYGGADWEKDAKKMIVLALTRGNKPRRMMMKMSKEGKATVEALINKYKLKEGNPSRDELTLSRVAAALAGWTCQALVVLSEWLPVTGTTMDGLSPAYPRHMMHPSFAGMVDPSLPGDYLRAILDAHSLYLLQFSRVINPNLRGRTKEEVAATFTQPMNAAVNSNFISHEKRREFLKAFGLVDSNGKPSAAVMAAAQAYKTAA
* = called active by the depositor.

SMILES	RVFV N-RNA inh
CCOC(=O)/C(C#N)=C/c1ccc(-c2cccs2)s1	19*
O=C1C2C3C=CC(C3)C2C(=O)N1CCOCc1ccccc1 (centres undefined)	102
Cn1c(=NC(=O)c2ccc(S(C)(=O)=O)cc2)sc2ccccc21	94
C=CCn1ccc2c(OCC(N)=O)cccc2c1=O	97
Cc1ccc2c(c1)c1c(n2C)C(O)CCC1 (centres undefined)	94
Cc1ccccc1-n1c(O)c(C=NCC2CCCO2)c(=O)[nH]c1=S (centres undefined)	89
O=S(=O)(c1cccs1)N1CCCC2C=CC=CC21 (centres undefined)	98
CCN(CC)CCSc1ccc(-c2ccccn2)nn1	92
CC(Oc1ccc(/C=C2/SC(=O)N(C)C2=O)cc1)C(=O)O (centres undefined)	95
OCC(O)[C@@H](O)CO (some centres undefined)	101
Cc1cccc(OCCSC(N)=S)c1	102
O=C1Nc2ccccc2/C1=C\c1c(Cl)[nH]c2ccccc12	103
COc1ccc(F)cc1S(=O)(=O)N1CCN(c2c(C)cc(C)cc2C)CC1	97
CCOC(=O)c1c(NC(=O)/C=C/C(=O)O)sc2c1CCN(C(C)=O)C2	89
O=S(=O)(c1ccccc1)N1CCC2(CC1)OCCN2S(=O)(=O)c1ccccc1	95
CC(C)C(NC(=O)Nc1ccc(Cl)cc1)C(C)C	99
COc1cc2c(cc1OC)C(C)N(C(=O)c1ccco1)CC2 (centres undefined)	93
CCN(CC)S(=O)(=O)c1ccc(C(=O)Oc2coc(CSc3ncccn3)cc2=O)cc1	89
Cc1cc2occ(CC(=O)N(C)C)c2cc1Cl	93
COc1ccc(-c2nn(CCC#N)cc2C(=O)O)cc1OC	98
CCOC(=O)NCc1n[nH]c(=O)c2ccccc12	93
CCSC1=N/C(=C\c2ccsc2)C(=O)S1	95
CCCC(=O)ON1C(=O)c2cccc3cccc(c23)C1=O	98
CCOC(=O)/C(C#N)=C/N1CCCC1c1cccs1 (centres undefined)	92
COC(C(=O)Nc1ccc2c(c1)OCO2)c1ccccc1 (centres undefined)	92
SMILES	RVFV N-RNA inh
Cc1cc(=O)oc2c(C)c(OCC(=O)OC(C)C)ccc12	103
CCCn1ccc2c(OCC(=O)c3ccccc3)cccc2c1=O	94
O/N=c1/sc2ccccc2n1CCS	92
CCC(=O)Nc1ccc(C(=O)NCC(=O)OC)cc1	92
O=C(Nc1nc2ccc(S(=O)(=O)N3CCCC3)cc2s1)c1ccncc1	98
CC1=NN(c2ccccc2)C(=O)/C1=C/c1ccc(OC(=O)c2ccco2)c(Cl)c1	86
CCN(CC)Cc1c(O)ccc2c1O/C(=C\c1ccccc1Cl)C2=O	51*
C/C=C/C1(/[N+]([O-])=C/c2ccccc2)CCCCC1	88
FC(F)(F)Oc1ccc(-c2nnc(-c3ccccc3Cl)o2)cc1	94
CCN(CC)CCNC(=O)c1c(C)[nH]c(/C=C2\C(=O)Nc3ccc(Cl)cc32)c1C	109
O=C(CCCN1C(=O)CCC1=O)Nc1cccc2c1CCCC2	97
CCCCN=Cc1c(O)n(Cc2ccccc2)c(=O)[nH]c1=O	89
CN1CCN(C(=O)c2ccccc2NC(=O)COc2ccc(Cl)cc2)CC1	110
NC(=O)c1oc2ccccc2c1NC(=O)CN1C(=O)c2ccccc2C1=O	92
COc1ccc(C2=CC(=O)C=CC2=O)cc1	52*
CC(C)(C)NC(=O)Cn1cnc2c(cnn2-c2ccccc2)c1=O	92
O=C(CN1C(=O)c2ccccc2C1=O)OCc1ccccc1	101
COc1cccc(-c2nnc(NC(=O)c3ccc(S(=O)(=O)N(Cc4ccccc4)C(C)C)cc3)o2)c1	97
COc1ccc(O)cc1	99
Cn1cc(/C=C(\C#N)C(=O)OC2CCCCC2)c2ccccc21	96
CCSC1=NCCN1C(=O)c1ccc2c(c1)OCO2	96
N#CC(C#N)=Cc1cccn1S(=O)(=O)c1ccc(F)cc1F	88
CCOCCSc1nc(=O)n2cc(C)ccc2n1	100
CCCS(=O)(=O)NCCc1csc(-c2cccc(C)c2)n1	101
COC(=O)N1N=C(C2CCCCC2)CC1(O)C(F)(F)F (centres undefined)	95
SMILES	RVFV N-RNA inh
CC(C)C(=O)NN=C1CCC(=NNC(=O)C(C)C)CC1	98
CCN(CC)C(=O)CSc1nnc(-c2cccnc2)n1-c1ccccc1	110
O=C(O)C1C2C=CC(O2)C1C(=O)Nc1ccc(S(=O)(=O)NCCc2ccccc2)cc1 (centres undefined)	94
COC(=O)Cc1c(C)c2ccc(OCC(=O)N(C)C)c(C)c2oc1=O	99
Cc1nnsc1C(=O)NCc1ccc(F)cc1	98
Cc1nnc(C)n1N1C(=O)c2cccc3cccc(c23)C1=O	88
CCOC(=O)c1c(C)[nH]c(/C=C2\C(=O)Nc3ccccc32)c1C	12*
Cc1nnc(SCC(=O)c2ccc(F)cc2)o1	92
O=S(=O)(NS(=O)(=O)c1ccccc1)c1ccccc1	94
O=c1cc(CN2CCc3ccccc3C2)occ1OCc1ccc(F)cc1	94
CCN(CC)Cc1c(O)ccc2cc(-c3ccc(OC)c(OC)c3)c(=O)oc12	93
CCN(CC)c1ccc(C(=O)Nc2nc(-c3ccc(C)o3)cs2)cc1	89
O=C1C=C(O)c2cccc3cccc1c23	45*
CC(O)CN(Cc1ccc(Cl)c(Cl)c1)CC(C)O (centres undefined)	94
O=C1N(CCc2ccccc2)c2ccccc2C12OCCCO2	96
COC(=O)c1cc(-c2ccc(OC)cc2)n[nH]1	89
Cc1cc(OCCCN2CCCC2)ccc1C(C)C	98
O=C1/C(=C/c2ccccc2)Oc2c1ccc(O)c2CN1CCCC1	106
N#CC(C#N)=Cc1ccc(-c2cccs2)s1	86
Nn1c(=O)[nH]c2sc3c(c2c1=O)CCCC3	84

Compound activity as filed in PubChem BioAssay.
